From PubChem BioAssay
hNpr1 antagonist – antagonists of human natriuretic peptide receptor Npr1; P16066; HEK293 hNpr1 GloSensor cGMP, ANP-stimulated luminescence; Potency, µM (top dose mostly 46.3 µM), without a hit: top-dose activity change, negative = inhibition, actives largely listed as inhibitors; actives 1.6% (n = 76,000); calls by dose curve; further: on the % scale 0 is the no-effect control and ±100 the full control effect; nearly all actives have a fitted effect of over 60% in size
Target sequence (P16066 whole entry, looked up): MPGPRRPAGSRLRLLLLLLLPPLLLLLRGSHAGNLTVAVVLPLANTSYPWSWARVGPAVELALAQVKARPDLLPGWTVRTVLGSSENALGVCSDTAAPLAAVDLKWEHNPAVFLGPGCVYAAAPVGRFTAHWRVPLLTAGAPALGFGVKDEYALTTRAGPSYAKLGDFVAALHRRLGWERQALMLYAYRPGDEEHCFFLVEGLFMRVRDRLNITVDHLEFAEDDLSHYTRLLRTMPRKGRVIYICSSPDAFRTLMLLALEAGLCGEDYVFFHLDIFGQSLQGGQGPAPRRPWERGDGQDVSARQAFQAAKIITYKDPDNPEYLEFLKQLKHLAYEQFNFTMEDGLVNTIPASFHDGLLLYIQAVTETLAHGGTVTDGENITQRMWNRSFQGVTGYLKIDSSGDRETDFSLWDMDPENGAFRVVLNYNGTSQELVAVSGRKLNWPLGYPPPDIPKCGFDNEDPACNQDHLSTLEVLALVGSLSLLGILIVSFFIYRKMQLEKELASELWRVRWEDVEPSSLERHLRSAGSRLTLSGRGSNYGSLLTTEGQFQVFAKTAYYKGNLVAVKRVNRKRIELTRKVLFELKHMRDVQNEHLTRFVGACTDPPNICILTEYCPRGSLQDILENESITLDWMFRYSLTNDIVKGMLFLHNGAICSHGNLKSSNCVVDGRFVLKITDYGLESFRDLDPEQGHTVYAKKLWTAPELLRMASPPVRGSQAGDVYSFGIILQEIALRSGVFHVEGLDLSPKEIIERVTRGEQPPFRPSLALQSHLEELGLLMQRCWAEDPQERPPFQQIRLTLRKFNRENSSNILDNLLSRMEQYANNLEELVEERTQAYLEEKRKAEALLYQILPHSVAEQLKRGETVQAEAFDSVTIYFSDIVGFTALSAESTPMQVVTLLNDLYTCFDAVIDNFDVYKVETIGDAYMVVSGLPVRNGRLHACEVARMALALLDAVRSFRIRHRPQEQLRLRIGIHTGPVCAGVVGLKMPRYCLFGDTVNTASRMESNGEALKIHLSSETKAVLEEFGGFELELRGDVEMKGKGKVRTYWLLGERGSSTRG
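HEK293 cells stably expressing human Npr1 and cGMP GloSensor pGS-40F, loaded 2 h with 2% GloSensor reagent, given compound 30 min at room temperature. Luminescence read before and 20 min after 0.1 nM hNppA.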
NIH3T3 tox – cytotoxic compounds in NIH 3T3 cells; NIH 3T3 viability, CellTiter-Glo ATP luminescence, 48-72 h; Potency, µM (series often up to 96.7 µM), for the others: at the highest dose activity change, negative = cytotoxicity, most hits filed as inhibitors; actives 4.3% (n = 94,000); AID 1345082; further: on the % scale 0 is the no-effect control and ±100 the full control effect; nearly all actives have a fitted effect of over 55% in size
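Mouse fibroblast NIH 3T3 cells, 400 per well, received compound via pintool and were incubated for 48 or 72 hr prior to CellTiter-Glo ATP luminescence measurement.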
HEK cytotox – HEK 293 cell cytotoxicity; AID 1345083; actives 6.6% (n = 94,000); HEK 293 viability, ATP luminescence (CellTiter-Glo), 48-72 h; Potency, µM (titrated, usually from 115 µM), for the others: at the top dose activity change, negative = cytotoxicity, actives largely listed as inhibitors; further: on the % scale 0 is the no-effect control and ±100 the full control effect; nearly all actives have a fitted effect of over 60% in size
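Cells seeded first (HEK 293, 250 cells/well), then compound added by pintool. Incubation ran 48 or 72 hr at 37 degree Celsius. CellTiter-Glo was added and luminescence imaged after 10 min at room temperature.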
FLuc inh-1 – inhibitors of firefly (Photinus pyralis) luciferase; Potency, µM (top dose mostly 115 µM), most hits filed as inhibitors; AID 1347043; purified P. pyralis luciferase, luminescence, biochemical; actives 2.5% (n = 76,000); P08659; further: on the % scale 0 is the no-effect control and ±100 the full control effect; nearly all actives have a fitted effect of over 65% in size
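Purified 10nM P. pyralis luciferase with 10uM D-luciferin and 10uM ATP in 50mM Tris acetate pH 7.5, 10mM Mg acetate, 0.01% Tween-20, 0.05% BSA. qHTS titration; luminescence read by CCD imager.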
FLuc SDR no ATP – stabilizes firefly luciferase without ATP | Potency, µM (doses to about 32.7 µM), without a hit: at the highest dose activation (signal gain), most hits filed as activators | Purified FLuc-C-HiBiT, Nano-Glo HiBiT luminescence, no ATP | actives 7.8% (n = 1,300) | shares compounds with FLuc inh-1 | AID 1963318; further: nearly all actives have a fitted effect of over 55% in size
FLuc SDR ATP – stabilizes firefly luciferase with ATP present; actives 8.7% (n = 1,300); shares compounds with FLuc inh-1; Potency, µM (doses to about 32.7 µM), without a hit: top-dose activation (gain of signal), hits mostly activators; purified FLuc-C-HiBiT + ATP, HiBiT complementation luminescence;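 further: signal reports ligand binding via conformational change of the enzyme rather than luciferase catalysis; % of control where 0% means no effect; nearly all actives have a fitted effect of over 55% in size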
FLuc inh-2 – blocks firefly luciferase enzymatic activity | AID 1963320 | Potency, µM (series often up to 32.7 µM), for the others: top-dose activity change, negative = inhibition, hits mostly inhibitors | shares compounds with FLuc inh-1 | actives 42% (n = 1,300) | purified FLuc-C-HiBiT enzyme, luciferin luminescence; further: on the % scale 0 is the no-effect control and ±100 the full control effect; nearly all actives have a fitted effect of over 70% in size
* hit, by the source's call; [ ] = another dose, or the depositor's remark. Only some compounds are listed: those with a hit (about 11% of all), similar ones and a draw of the others. Unless noted, the call rests on the fitted dose curve; in most records, active means well fitted curve in the direction sought with a large enough effect; inconclusive means small, poorly fitted or top-dose-only effect, or another doubt; inactive means no such curve, though single readings can be large; an effect the other way counts as inactive or inconclusive. Potency means the concentration at half of the fitted maximal effect.

For CCc1nc2c(c(-c3ccc(Cl)cc3)n1)CN([S+](=O)([O-])c1cccc(C(F)(F)F)c1)CC2 the results were hNpr1 antagonist 10%, NIH3T3 tox -32%, HEK cytotox -15% and FLuc inh-1 inactive.
Screening O=C1CCc2cc(NC(=O)c3n[nH]c4ccccc34)ccc2N1 returned hNpr1 antagonist -26%, NIH3T3 tox inconclusive, HEK cytotox inconclusive, FLuc inh-1 2.8µM*, FLuc SDR no ATP inconclusive, FLuc SDR ATP inconclusive and FLuc inh-2 3.1µM*.
O=C(O)c1ccc(-c2noc(-c3cccc(Cl)c3)n2)cc1 was read as FLuc SDR no ATP inconclusive, FLuc SDR ATP inconclusive and FLuc inh-2 7µM*.
`COc1cccc(Nc2ncc(-c3cccnc3)c3c2OCC3)c1` gave hNpr1 antagonist -29%[70.6 µM], NIH3T3 tox inconclusive, HEK cytotox 100µM*, FLuc inh-1 14µM*, FLuc SDR no ATP 21%[49.3 µM], FLuc SDR ATP 14%[49.3 µM] and FLuc inh-2 inconclusive.
`Cc1ccc(OCC(=O)Nc2cccc(-c3nc4ccccc4s3)c2)cc1` gave FLuc SDR no ATP 14%, FLuc SDR ATP 13% and FLuc inh-2 9.9µM*.
`CCc1ccc(C2=CC(c3cccc(C)c3)n3c(nc4ccccc43)N2)cc1` (stereo unspecified) gave FLuc SDR no ATP 11µM*, FLuc SDR ATP inconclusive and FLuc inh-2 0.88µM*.
For COc1ccc(-c2nc(-c3ccc(C(=O)O)cc3)no2)cc1 the results were FLuc SDR no ATP 12µM*, FLuc SDR ATP 0.11µM* and FLuc inh-2 0.11µM*.
`CN1CCC(OC2CCN(C(=O)c3ccc(C(F)(F)F)cc3)CC2)CC1` gave hNpr1 antagonist -8%, NIH3T3 tox -21%, HEK cytotox -23% and FLuc inh-1 inactive.
For COc1ccccc1CCC(=O)N1CCC2(CC1)NC(=O)N(c1ccccc1)N2 the results were hNpr1 antagonist -8%, NIH3T3 tox inconclusive, HEK cytotox inconclusive and FLuc inh-1 inactive.
CCCCN(C)S(=O)(=O)c1ccc(C(=O)Nc2ccc(-c3nc4ccc(C)cc4s3)cc2)cc1 was read as FLuc SDR no ATP 16%, FLuc SDR ATP 12% and FLuc inh-2 -15%.
`COc1ccc(-c2ncc3c(n2)OCCN(c2ccccc2)C3=O)cc1F` gave hNpr1 antagonist 16µM*, NIH3T3 tox inconclusive, HEK cytotox -27%[172 µM], FLuc inh-1 0.71µM*, FLuc SDR no ATP inconclusive, FLuc SDR ATP inconclusive and FLuc inh-2 3.2µM*.
For CC(=O)N1CCCN(c2ccc(-c3nc(-c4ccccc4F)no3)cn2)CC1 the results were hNpr1 antagonist -3%, NIH3T3 tox 1%, HEK cytotox -1%, FLuc inh-1 13µM*, FLuc SDR no ATP 13%, FLuc SDR ATP inconclusive and FLuc inh-2 inconclusive.
`O=C(C1CCCN1C(=O)c1ccccc1F)N1CCC(c2nc3ccncc3[nH]2)CC1` (stereo unspecified) gave NIH3T3 tox -5% and HEK cytotox inactive.
For CSCC(=O)N[C@H]1CCN2C(=O)c3cc(/C=C/c4ccccc4)ccc3NC(=O)[C@H]12 the results were hNpr1 antagonist 2%[70.6 µM], NIH3T3 tox -26%[174 µM], HEK cytotox inconclusive, FLuc inh-1 11µM*, FLuc SDR no ATP 17%[49.3 µM], FLuc SDR ATP 10%[49.3 µM] and FLuc inh-2 inconclusive.
CCCNC(=O)C1C(c2cccc(NC(=O)c3ccc(C)cc3)c2)OC(=O)N1Cc1ccc(C)cc1 (stereo unspecified) was read as hNpr1 antagonist inconclusive, NIH3T3 tox inconclusive, HEK cytotox inconclusive, FLuc inh-1 8.9µM*, FLuc SDR no ATP 16%, FLuc SDR ATP 4.4µM* and FLuc inh-2 4.4µM*.
`O=C(NCC1CC1)C1CCN(c2nccc(Nc3ccccc3F)n2)CC1` gave NIH3T3 tox -29% and HEK cytotox inconclusive.
`CCNC(=O)N1CC(Oc2ccc(-c3nc(-c4ccccc4)no3)cc2)C1` gave hNpr1 antagonist 0.25µM*, NIH3T3 tox -34%, HEK cytotox inconclusive, FLuc inh-1 0.63µM*, FLuc SDR no ATP 19%, FLuc SDR ATP 19% and FLuc inh-2 inconclusive.
CN(C)c1cccc(C(=O)NC2CCN(c3cc(-c4ccc(Cl)cc4)[nH]n3)CC2)c1 was read as hNpr1 antagonist inconclusive, NIH3T3 tox 32µM*, HEK cytotox inconclusive, FLuc inh-1 7.1µM*, FLuc SDR no ATP 12%, FLuc SDR ATP 9.9µM* and FLuc inh-2 6.2µM*.
For O=C(NCCc1ccccc1Cl)c1ccc2c(c1)nc1n2CCCCC1 the results were FLuc SDR no ATP 3.9µM*, FLuc SDR ATP inconclusive and FLuc inh-2 1.1µM*.
Screening COc1ccc(NC(=O)c2cc3c(=O)[nH]c(C)cn3n2)cc1OC returned hNpr1 antagonist 0%, NIH3T3 tox -19%, HEK cytotox inconclusive, FLuc inh-1 7.1µM*, FLuc SDR no ATP inconclusive, FLuc SDR ATP inconclusive and FLuc inh-2 9.9µM*.
For O=C(NCc1ccc2c(c1)OCO2)c1nc(-c2cccc(C(F)(F)F)c2)c2cnccn12 the results were hNpr1 antagonist 0%, NIH3T3 tox inactive, HEK cytotox -4% and FLuc inh-1 inactive.
Screening COc1ccc(OCC(=O)Nc2ccc(O)c(-c3nc4ccccc4s3)c2)cc1 returned FLuc SDR no ATP 13%, FLuc SDR ATP 10% and FLuc inh-2 -14%.
CC(C)c1nc2c(c(-c3ccc(O)cc3)n1)CCN(Cc1ccccn1)CC2 was read as hNpr1 antagonist -2%, NIH3T3 tox -21%, HEK cytotox 1%, FLuc inh-1 inactive, FLuc SDR no ATP 8%, FLuc SDR ATP 8% and FLuc inh-2 -6%.
